In the library only some 3.8% were active in any assay of this set; here they are far more common.
NOTCH agonist: activates NOTCH signaling in reporter cells; NOTCH signaling luciferase reporter cells, luminescence; activation, % at 2.5 µM; 15,000 tested, 0.4% active; AID 434982; in the data active = activation above about 2.2%
luminol inh ctr: luminol signal inhibition, Nox1 inhibitor counter-screen; AID 1823; HRP/luminol/H2O2 chemiluminescence counterscreen; inhibition, % at 6.7 µM; 16,000 tested, 0.4% active; also: reference of the scale not given here
Nox1 inhibitor: human Nox1 inhibition. HT29 cells, luminol chemiluminescence ROS. inhibition, % at 6.7 µM. 16,000 tested, 0.81% active. AID 1792
S1P1 agonist: S1P1 (human) receptor agonism; activation, % at 4.5 µM; 16,000 tested, 1.5% active; S1P1 agonist cell-based reporter assay; in the data active = activation above about 80%
rat GALR2 ag: activates the rat galanin receptor 2; O08726; cell-based GALR2 agonist screen; activation, % at 10 µM; 16,000 tested, 0.5% active; in the data active = activation above about 15%
Target sequence (O08726 whole entry, looked up): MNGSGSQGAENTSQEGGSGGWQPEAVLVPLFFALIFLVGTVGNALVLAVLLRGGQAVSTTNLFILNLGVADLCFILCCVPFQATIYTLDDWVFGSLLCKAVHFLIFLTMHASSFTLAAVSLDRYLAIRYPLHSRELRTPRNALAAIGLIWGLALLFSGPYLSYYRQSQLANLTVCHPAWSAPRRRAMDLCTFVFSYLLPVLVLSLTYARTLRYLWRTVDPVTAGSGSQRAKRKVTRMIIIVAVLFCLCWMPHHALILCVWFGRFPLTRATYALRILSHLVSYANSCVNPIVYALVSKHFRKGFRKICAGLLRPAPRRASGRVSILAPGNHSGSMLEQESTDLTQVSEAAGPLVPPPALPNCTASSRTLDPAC
PME-1 Maybridge: inhibitors of human PME-1 in Maybridge library; recombinant PME-1, FP-Rh probe fluorescence polarization; inhibition, % at 9 µM; 16,000 tested, 0.5% active; in the data active = inhibition above about 30%
Numbers stand for hits. Rule as the data show it, unless noted: active = inhibition above about 75%; inactive = the rest.

How did CC(=O)NC1=NC(=O)/C(=C\c2cccs2)N1C do in these assays?
NOTCH agonist: inactive; luminol inh ctr: inactive; Nox1 inhibitor: inactive; S1P1 agonist: inactive; rat GALR2 ag: inactive; PME-1 Maybridge: inactive

What do the screens show for `c1ccc(Sc2ncnc3sccc23)nc1`?
NOTCH agonist: inactive; luminol inh ctr: inactive; Nox1 inhibitor: inactive; S1P1 agonist: inactive; rat GALR2 ag: inactive; PME-1 Maybridge: inactive

What do the screens show for `O=C(c1cc2ccccc2s1)N1CCN(C(c2ccccc2)c2ccccc2)CC1`?
NOTCH agonist: inactive; luminol inh ctr: inactive; Nox1 inhibitor: inactive; S1P1 agonist: 83; rat GALR2 ag: inactive; PME-1 Maybridge: inactive

What do the screens show for `O=C1Nc2ccccc2/C1=C\c1c[nH]c2ccccc12`?
NOTCH agonist: inactive; luminol inh ctr: inactive; Nox1 inhibitor: inactive; S1P1 agonist: inactive; rat GALR2 ag: inactive; PME-1 Maybridge: 34

How did COc1ccc(C23CC4CC(CC(C4)C2)C3)cc1 do in these assays?
NOTCH agonist: inactive; luminol inh ctr: inactive; Nox1 inhibitor: inactive; S1P1 agonist: inactive; rat GALR2 ag: inactive; PME-1 Maybridge: inactive

What do the screens show for `Cc1ccc(N/C=C(\C#N)C(=O)c2cc(C(C)(C)C)on2)cc1`?
NOTCH agonist: inactive; luminol inh ctr: inactive; Nox1 inhibitor: inactive; S1P1 agonist: inactive; rat GALR2 ag: inactive; PME-1 Maybridge: inactive

How did NNC(=O)c1ccc2ncccc2c1 do in these assays?
NOTCH agonist: inactive; luminol inh ctr: inactive; Nox1 inhibitor: inactive; S1P1 agonist: inactive; rat GALR2 ag: inactive; PME-1 Maybridge: inactive

What do the screens show for `COc1ccc(/C=C(\C#N)C(=O)c2cc(C(C)(C)C)on2)cc1`?
NOTCH agonist: inactive; luminol inh ctr: inactive; Nox1 inhibitor: inactive; S1P1 agonist: inactive; rat GALR2 ag: 21; PME-1 Maybridge: inactive

What do the screens show for `COc1ccc(C(N)=S)cc1[N+](=O)[O-]`?
NOTCH agonist: inactive; luminol inh ctr: inactive; Nox1 inhibitor: inactive; S1P1 agonist: inactive; rat GALR2 ag: inactive; PME-1 Maybridge: inactive

Results for Cc1nn(C(=O)c2cc(C)n(-c3ccccc3)n2)c(C)c1Br ?
NOTCH agonist: inactive; luminol inh ctr: inactive; Nox1 inhibitor: inactive; S1P1 agonist: inactive; rat GALR2 ag: inactive; PME-1 Maybridge: 41

Results for O=C(CO/N=C/c1ccc(Cl)cc1Cl)NNC(=S)Nc1cc(Cl)ccc1Cl ?
NOTCH agonist: inactive; luminol inh ctr: inactive; Nox1 inhibitor: inactive; S1P1 agonist: 86; rat GALR2 ag: inactive; PME-1 Maybridge: inactive

Results for NC(=O)c1cc2c(c([N+](=O)[O-])c1)-c1c(cc(C(N)=O)cc1[N+](=O)[O-])C2=O ?
NOTCH agonist: inactive; luminol inh ctr: inactive; Nox1 inhibitor: inactive; S1P1 agonist: inactive; rat GALR2 ag: inactive; PME-1 Maybridge: 38

Results for Cn1nc(C(C)(C)C)cc1N ?
NOTCH agonist: inactive; luminol inh ctr: inactive; Nox1 inhibitor: inactive; S1P1 agonist: inactive; rat GALR2 ag: inactive; PME-1 Maybridge: inactive
